Molecules are shown by their SMILES. The whole screen tested about 350,000 compounds, of which about 840 (0.24%) were called active. This excerpt belongs to a sample that is enriched for actives. A number with no mark means an inactive call. No stated cut-off is given here; in the data, active means inhibition above about 10%; inactive means the rest.

The target of this assay is Toxin B (Clostridioides difficile) (UniProt P18177). The assay is described as follows: TcdB glycohydrolase inhibitors, primary screen, biochemical, single point, plate reader (AID 652162). The settings on record: TcdB glycohydrolase enzymatic assay, at 9.99 µM, stronger effect = higher value.
Sequence of Toxin B (Clostridioides difficile) (P18177 whole entry, looked up): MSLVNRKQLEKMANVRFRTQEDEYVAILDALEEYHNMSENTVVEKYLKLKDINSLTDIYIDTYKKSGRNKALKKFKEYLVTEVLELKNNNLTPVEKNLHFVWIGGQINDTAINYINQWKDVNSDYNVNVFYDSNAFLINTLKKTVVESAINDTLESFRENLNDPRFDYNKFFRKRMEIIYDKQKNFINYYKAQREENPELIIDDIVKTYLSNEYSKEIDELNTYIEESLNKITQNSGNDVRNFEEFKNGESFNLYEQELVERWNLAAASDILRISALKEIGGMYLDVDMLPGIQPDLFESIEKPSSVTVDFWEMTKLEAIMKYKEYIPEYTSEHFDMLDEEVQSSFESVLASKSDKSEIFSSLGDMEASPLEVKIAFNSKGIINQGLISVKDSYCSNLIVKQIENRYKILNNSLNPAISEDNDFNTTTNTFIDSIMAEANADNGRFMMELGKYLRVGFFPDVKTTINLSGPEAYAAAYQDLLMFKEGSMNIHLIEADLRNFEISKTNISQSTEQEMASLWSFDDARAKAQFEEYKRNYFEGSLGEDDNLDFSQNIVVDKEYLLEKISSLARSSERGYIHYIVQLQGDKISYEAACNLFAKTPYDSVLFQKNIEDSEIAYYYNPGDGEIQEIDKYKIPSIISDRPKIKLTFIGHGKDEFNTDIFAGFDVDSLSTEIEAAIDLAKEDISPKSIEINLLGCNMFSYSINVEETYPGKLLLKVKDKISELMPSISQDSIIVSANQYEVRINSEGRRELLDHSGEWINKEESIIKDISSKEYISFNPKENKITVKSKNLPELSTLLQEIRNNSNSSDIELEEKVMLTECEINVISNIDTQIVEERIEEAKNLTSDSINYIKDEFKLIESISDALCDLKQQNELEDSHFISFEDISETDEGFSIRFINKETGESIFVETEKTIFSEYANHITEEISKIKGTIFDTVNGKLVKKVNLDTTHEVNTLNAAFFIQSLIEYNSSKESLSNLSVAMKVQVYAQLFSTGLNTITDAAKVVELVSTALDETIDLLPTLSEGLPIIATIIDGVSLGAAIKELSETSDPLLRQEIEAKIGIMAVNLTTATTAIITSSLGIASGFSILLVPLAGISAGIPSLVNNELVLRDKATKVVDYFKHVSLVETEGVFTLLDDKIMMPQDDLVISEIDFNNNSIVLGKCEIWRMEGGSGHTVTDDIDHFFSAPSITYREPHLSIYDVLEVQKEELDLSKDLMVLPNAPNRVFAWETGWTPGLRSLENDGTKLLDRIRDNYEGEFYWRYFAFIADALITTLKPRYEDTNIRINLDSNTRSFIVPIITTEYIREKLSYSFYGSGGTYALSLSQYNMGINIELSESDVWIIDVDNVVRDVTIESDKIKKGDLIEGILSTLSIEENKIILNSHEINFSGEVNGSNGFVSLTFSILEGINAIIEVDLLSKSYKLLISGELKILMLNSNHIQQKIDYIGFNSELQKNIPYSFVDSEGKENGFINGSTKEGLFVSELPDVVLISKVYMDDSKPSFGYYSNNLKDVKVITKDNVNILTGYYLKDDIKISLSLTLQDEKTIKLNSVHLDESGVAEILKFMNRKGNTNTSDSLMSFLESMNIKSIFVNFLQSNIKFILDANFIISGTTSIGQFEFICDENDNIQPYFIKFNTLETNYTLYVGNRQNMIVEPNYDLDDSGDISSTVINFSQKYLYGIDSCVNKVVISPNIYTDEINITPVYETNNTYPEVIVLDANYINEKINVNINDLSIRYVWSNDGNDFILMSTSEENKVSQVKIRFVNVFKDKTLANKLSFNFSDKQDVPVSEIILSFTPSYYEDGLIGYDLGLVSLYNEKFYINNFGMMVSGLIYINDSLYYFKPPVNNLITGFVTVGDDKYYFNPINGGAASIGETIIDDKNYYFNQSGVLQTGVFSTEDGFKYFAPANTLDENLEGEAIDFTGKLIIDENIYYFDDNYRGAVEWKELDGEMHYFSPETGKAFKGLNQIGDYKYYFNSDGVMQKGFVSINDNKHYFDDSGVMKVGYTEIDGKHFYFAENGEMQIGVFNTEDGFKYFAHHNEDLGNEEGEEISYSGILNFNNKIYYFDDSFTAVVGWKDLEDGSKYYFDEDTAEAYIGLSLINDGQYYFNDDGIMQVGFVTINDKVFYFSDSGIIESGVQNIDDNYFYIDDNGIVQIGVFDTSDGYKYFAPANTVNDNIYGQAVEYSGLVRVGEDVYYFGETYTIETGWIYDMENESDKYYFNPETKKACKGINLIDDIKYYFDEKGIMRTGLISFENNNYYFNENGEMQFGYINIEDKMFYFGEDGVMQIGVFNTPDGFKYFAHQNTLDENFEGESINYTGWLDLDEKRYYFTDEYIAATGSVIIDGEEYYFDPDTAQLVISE
A word on the inhibition: it is the change of the read-out against control, counted positive when it falls. For `COc1ccc(-c2ccc(OC(=O)NC3CCS(=O)(=O)C3)cc2)cc1` (stereo not given), the inhibition is 10.6% (active).
The result for `COc1cccc(NC(=O)N[C@@H]2C=C[C@H](CC(=O)NCc3ccccn3)O[C@H]2CO)c1` reads -0.684%; that for `O=C(N/C(=C\c1ccc(F)cc1)C(=O)N1CCCCCC1)c1ccccc1`, 1.06%; that for `C[C@H]1CN([C@@H](C)CO)C(=O)c2cc(NS(=O)(=O)c3ccc(F)cc3)ccc2O[C@H]1CN(C)CC1CC1`, -1.14%.
In the case of `CCCC#Cc1ccc([C@H]2[C@@H](CO)N3C(=O)CN(C(=O)c4ccncc4)C[C@H]23)cc1`, the inhibition is 0.225%.
With `Cc1noc(C)c1S(=O)(=O)Nc1ccc2c(c1)C(=O)N([C@@H](C)CO)C[C@H](C)[C@@H](CN(C)C)OCCCC[C@@H](C)O2`, the inhibition was -1.17%.
In the case of `O=c1c([N+](=O)[O-])cccn1Cc1ccc(F)cc1Cl` it was 38.4% (active); in that of `CN(C)c1ccc(-c2nnc(-c3cccnc3)o2)cc1`, 0.383%.
On to `CCS(=O)(=O)N1CCC2(CC1)CN(Cc1ccc3c(c1)OCO3)[C@H](CO)c1[nH]c3cc(OC)ccc3c12`, for which the inhibition is 0.545%.
The result for `CC(=O)N1CCCCN2[C@H](C1)[C@@H](c1ccc(-c3ccc(F)cc3)cc1)[C@@H]2CO` reads -0.351%; that for `CCc1ccc(N2CC(O)=C(c3nc4ccccc4c(=O)[nH]3)C2=N)cc1`, 2.4%; that for `COc1ccccc1N1CC(O)=C(c2nc3ccccc3s2)C1=N`, 14.9% (active).
In the case of `CNC[C@H]1Oc2cc(C#CC(C)(C)O)ccc2S(=O)(=O)N([C@@H](C)CO)C[C@@H]1C` it was -0.494%; in that of `O=C(C1CCC1)N1CC(=O)N2[C@H](CO)[C@H](c3ccc(C#CCc4ccccc4)cc3)[C@@H]2C1`, 0.603%; in that of `Cc1nnc(Sc2nc3c(c(=O)[nH]c(=O)n3C)n2Cc2ccccc2)s1`, -0.878%.
In the case of `O=C(CCN1CCCCC1)N[C@H]1CC[C@H](CCNS(=O)(=O)c2ccc(F)cc2)O[C@@H]1CO` it was 0.554%.
As for `O=C(Nc1cccc(Cl)c1)N[C@H]1CC[C@H](CCNC(=O)C2CCOCC2)O[C@H]1CO`, the inhibition is 0.073%.
For the compound `C[C@H]1CN([C@@H](C)CO)C(=O)c2cc(NS(=O)(=O)c3ccccc3)ccc2O[C@@H]1CN(C)C(=O)NC1CCCCC1`, the inhibition was 3.22%.
Take `COc1ccc(C#Cc2ccc([C@H]3[C@H]4CN(C(=O)c5ccncc5)CC(=O)N4[C@H]3CO)cc2)cc1`: the inhibition was -0.009%.
Consider `CC(C)NC(=O)Nc1ccc2c(c1)C(=O)N([C@@H](C)CO)C[C@H](C)[C@@H](CN(C)C)O2`, for which the inhibition was 0.811%.
In the case of `Nc1nnn(CC(=O)N/N=C/c2ccccc2)n1`, the inhibition was 1.05%.
The result for `CC(OC(=O)c1cccnc1Cl)C(=O)NC1CCCCC1` (stereo not given) reads 15.9% (active); that for `CCCC(=O)Nc1ccc2c(c1)C(=O)N(C)C[C@H](OC)[C@H](C)CN(CCc1ccccc1)[C@H](C)CO2`, 0.195%.
With `C/C(=N\NC(=O)CSc1nc2ccccc2c(=O)n1-c1ccccc1C)c1cccs1`, the inhibition is 11.8% (active).
In the case of `C/C(=N\NC(=O)COc1c(C)cccc1C)c1cccs1` it was 0.614%.
The result for `O=C(C[C@H]1CC[C@H]2[C@@H](COC[C@H](O)CN2C(=O)c2ccccc2F)O1)NCc1ccccc1` reads 0.135%; that for `N#C[C@H]1N[C@H](CO)[C@H]1c1ccc(-c2cccc(F)c2)cc1`, -1.58%.
The result for `C[C@@H]1CCCCO[C@@H](CN(C)C(=O)NC2CCCCC2)[C@H](C)CN([C@H](C)CO)C(=O)c2cc(NS(=O)(=O)c3ccc(Cl)cc3)ccc2O1` reads -0.076%; that for `C[C@@H]1CN([C@@H](C)CO)C(=O)c2cc(NC(=O)Nc3ccc(C(F)(F)F)cc3)ccc2O[C@@H](C)CCCCO[C@@H]1CN(C)C(=O)Nc1cccc2ccccc12`, -0.569%.
`CN1CCN(/N=C/c2ccc(C#N)cc2)CC1`: the inhibition was 0.047%.
The result for `COC(=O)Cc1ccc(NC(=S)NCc2ccco2)cc1` reads 16% (active).
In the case of `CO[C@@H]1CN(C)C(=O)c2cc(NC(=O)c3ccc4c(c3)OCO4)ccc2OC[C@H](C)N(CCC(F)(F)F)C[C@H]1C` it was 1.3%; in that of `C[C@H](CO)N1C[C@H](C)[C@H](CN(C)Cc2ccc3c(c2)OCO3)Oc2c(NC(=O)NC3CCCCC3)cccc2C1=O`, -1.25%; in that of `COCC(=O)Nc1ccc2c(c1)OC[C@H](C)N(C(=O)c1ccccc1F)C[C@H](C)[C@H](OC)CN(C)C2=O`, 0.041%.
In the case of `O=C1C=CCCN1C(=O)/C=C/c1ccc(F)cc1` it was 0.919%; in that of `C[C@H](CO)N1C[C@H](C)[C@@H](CN(C)C(=O)Nc2cccc3ccccc23)Oc2c(NS(=O)(=O)c3ccccc3)cccc2C1=O`, -1.06%; in that of `COc1ccc(NC(=O)Nc2ccc3c(c2)C(=O)N([C@H](C)CO)C[C@H](C)[C@H](CN(C)C(=O)Nc2c(C)noc2C)OCCCC[C@@H](C)O3)cc1`, 0.188%.
As for `COc1ccc2c3c(n(C)c2c1)[C@H](CO)N(C(=O)C1CCCC1)CC31CCN(C(=O)c2ccncc2)CC1`, the inhibition is 0.361%.
In the case of `CCC(=O)N1C[C@@H](C)[C@H](OC)CN(C)C(=O)c2ccc(NC(=O)COC)cc2OC[C@@H]1C` it was -0.964%; in that of `COc1ccccc1-c1cnc2c(c1)C(=O)N([C@H](C)CO)C[C@H](C)[C@H](CN(C)C(=O)CN(C)C)O2`, 0.748%; in that of `Cc1ccc(-c2cnc3c(c2)C(=O)N([C@H](C)CO)C[C@@H](C)[C@H](CN(C)Cc2ccccc2C(=O)O)O3)cc1`, 0.061%.
As for `CO[C@@H]1CN(C)C(=O)c2cc(NC(C)=O)ccc2OC[C@H](C)N(Cc2ccccc2F)C[C@@H]1C`, the inhibition is -0.886%.
The result for `C[C@H]1CN([C@@H](C)CO)C(=O)Cc2cc(NC(=O)Cn3cnnn3)ccc2O[C@H]1CN(C)CC1CC1` reads 0.02%; that for `O=C(NNC(=O)C1CCC1)c1ccccc1`, 1.5%.
In the case of `CO[C@@H]1CC[C@H]2CCN(C)C(=O)[C@@H](C)CN(C)C(=O)c3cccc(C#N)c3OC[C@@H]1O2` it was 0.637%; in that of `O=C(NC1CCN(C(=S)Nc2ccc(Cl)cc2)CC1)C1CCCCC1`, -0.645%.
For the compound `O=C(NC[C@H]1[C@@H](c2ccccc2)[C@H](CO)N1CC1CC1)c1cccnc1`, the inhibition was -2.13%.
`Cc1cc(C)nc(Nc2n[nH]c(-c3ccccc3N)n2)n1`: the inhibition was -0.68%.
Consider `CNC[C@H]1Oc2ncc(-c3ccccc3C)cc2C(=O)N([C@@H](C)CO)C[C@@H]1C`, for which the inhibition is 0.537%.
As to `O=C(COc1ccc([N+](=O)[O-])cc1Cl)Nc1ccc2[nH]c(=O)[nH]c2c1`, the inhibition was 0.327%.
In the case of `O=Cc1cn(Cc2ccc(F)cc2Cl)c2ccccc12` it was -0.141%.
In the case of `COc1ccc2c3c(n(C)c2c1)[C@H](CO)N(C(C)=O)CC31CN(C(=O)c2cnccn2)C1` it was 0.415%.
For the compound `CC(Oc1ccc(Br)cc1)C(=O)NC1CCCCCC1` (stereo not given), the inhibition is 2.69%.
In the case of `CCOC(=O)C1CCN(Cc2c(C(=O)N3CCOCC3)nc3c(C)cccn23)CC1` it was 1.15%; in that of `O=C(OCC(=O)N1CCOCC1)c1ccc(N2CCOCC2)c([N+](=O)[O-])c1`, 0.627%.
`O=C(CC(=O)c1cccnc1)c1ccccc1`: the inhibition is 0.622%.
Take `Cc1noc(C)c1S(=O)(=O)N(C)C[C@@H]1Oc2c(NS(=O)(=O)c3cn(C)cn3)cccc2C(=O)N([C@H](C)CO)C[C@@H]1C`: the inhibition is -0.292%.
In the case of `COCc1cn(CC[C@H]2CC[C@H](NC(=O)Nc3ccc4c(c3)OCO4)[C@@H](CO)O2)nn1` it was 0.036%.
The result for `O=C(c1cccc(F)c1)N1CC[C@@H]2[C@H](CO)Nc3ccc(-c4ccccc4)cc3[C@@H]21` reads -1.25%.
On to `COc1ccc(Cl)cc1-n1c(=S)sc2c(=O)n(-c3ccc(F)cc3)c(SCC(=O)O)nc21`, for which the inhibition is 20.5% (active).
On to `CCS(=O)(=O)Nc1ccc2c(c1)C(=O)N(C)C[C@@H](OC)[C@@H](C)CN(C(=O)COC)[C@H](C)CO2`, for which the inhibition was -1.04%.
Regarding `Cc1noc(C)c1NC(=O)N[C@@H]1CC[C@H](CC(=O)Nc2ccccc2)O[C@H]1CO`, the inhibition is 2.14%.
The result for `Cn1c(=O)[nH]c(=O)c2c1[nH]c(=S)n2Cc1ccccc1` reads 20.2% (active).
The result for `O=C(c1cnccn1)N1CC(=O)N2[C@H](C1)[C@H](c1ccc(/C=C/c3ccccc3)cc1)[C@@H]2CO` reads 0.636%.
In the case of `COc1ccc(C(=O)OCC(=O)Nc2ccc3[nH]c(=O)[nH]c3c2)c(OC)c1OC`, the inhibition is 11.5% (active).
Regarding `C[C@@H]1CN([C@@H](C)CO)C(=O)c2cc(C#CCN(C)C)cnc2O[C@H]1CN(C)S(=O)(=O)c1cn(C)cn1`, the inhibition was 1.29%.
With `O=C(c1ccc(N2CCOCC2)c([N+](=O)[O-])c1)N1CCN(S(=O)(=O)c2cccs2)CC1`, the inhibition was 3.29%.
The result for `CCCNC(=O)C[C@H]1C[C@@H]2c3cc(NC(=O)NC4CCCC4)ccc3O[C@@H]2[C@@H](CO)O1` reads -0.087%; that for `C[C@@H]1CCCCO[C@@H](CN(C)C(=O)NC2CCCCC2)[C@H](C)CN([C@H](C)CO)C(=O)c2cc(NC(=O)Nc3cccc4ccccc34)ccc2O1`, -0.319%.
On to `C[C@@H]1CN([C@H](C)CO)C(=O)c2cc(C3=CCCC3)cnc2O[C@H]1CN(C)C`, for which the inhibition was 0.146%.

Values taken from PubChem BioAssay AID652162 (Broad Institute, 2013).
